Source: PubChem BioAssay (NCI)
About 79,000 compounds went through this panel and 15% of them were active in at least one assay; those are over-represented in the sample as a whole. Active and inactive are the calls of the source. No stated cut-off is given here; in the data, active means growth inhibition above about 70%; inactive means the rest.

Columns and labels:
[1] = NCI Yeast Anticancer Drug Screen. Data for the rad52 strain (AID 147);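 further: 0% = growth of vehicle-treated control cultures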; details: S. cerevisiae rad52 mutant growth inhibition, active compounds read high
Outline: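 The repair-mutant yeast strain was incubated with compounds, then growth was read and inhibition derived relative to vehicle.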

[2] = NCI Yeast Anticancer Drug Screen. Data for the wt1 strain (AID 149);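 further: 0% = growth of vehicle-treated wt1 cultures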; details: S. cerevisiae wt1 strain (SPY 50644) growth inhibition, active compounds read high
Outline: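 Vehicle-normalised growth inhibition; strain wt1; compound exposure.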

[3] = NCI Yeast Anticancer Drug Screen. Data for the rad50EPP+ strain (AID 151);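 further: 0% = growth of vehicle-treated control cultures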; details: S. cerevisiae rad50 mutant strain, active compounds read high
Outline: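 Vehicle-normalised growth inhibition; rad50EPP+ yeast strain, altered in DNA damage repair, compound-treated.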

[4] = NCI Yeast Anticancer Drug Screen. Data for the mgt1 strain (AID 153); details: S. cerevisiae mgt1 mutant growth inhibition, active compounds read high
Outline: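 Vehicle-normalized growth inhibition is determined in mgt1 yeast, a strain selected for a defined alteration in DNA repair or cell cycle control.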

[5] = NCI Yeast Anticancer Drug Screen. Data for the rad50 strain (AID 155);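 further: 0% = growth of vehicle-only cultures of the same strain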; details: S. cerevisiae rad50 strain growth inhibition, active compounds read high
Outline: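 A DNA repair-deficient yeast mutant serves as the test organism; compound-induced growth inhibition is calculated against vehicle-treated cells.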

[6] = NCI Yeast Anticancer Drug Screen. Data for the mec2-1 strain (AID 157); details: S. cerevisiae mec2-1 strain, active compounds read high
Outline: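 Mutant yeast (mec2-1) grown with compound; growth inhibition relative to vehicle control reported.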

[7] = NCI Yeast Anticancer Drug Screen. Data for the rad14 strain (AID 159);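 further: 0% = growth of vehicle-treated control cultures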; details: S. cerevisiae rad14 strain growth inhibition, active compounds read high
Outline: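 Vehicle-treated cultures served as the baseline for growth inhibition of a DNA repair-mutant yeast strain exposed to each compound.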

[8] = NCI Yeast Anticancer Drug Screen. Data for the sgs1 mgt1 strain (AID 161);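 further: 0% = growth of cultures given vehicle only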; details: S. cerevisiae sgs1 mgt1 strain, active compounds read high
Outline: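 Growth of a repair-deficient yeast mutant was monitored after compound treatment and expressed as inhibition relative to vehicle-treated cultures.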

[9] = NCI Yeast Anticancer Drug Screen. Data for the CLN2oe strain (AID 163);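 further: 0% = growth of vehicle-only control cultures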; details: S. cerevisiae CLN2oe strain, active compounds read high
Outline: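 Compounds are applied to yeast harbouring a defined cell-cycle control change; reduced growth compared with vehicle-treated controls gives the value.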

[10] = NCI Yeast Anticancer Drug Screen. Data for the cln2 rad14 strain (AID 165);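 further: 0% = growth equal to vehicle treated cultures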; details: S. cerevisiae cln2 rad14 strain, active compounds read high
Outline: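 Readout is yeast growth inhibition versus vehicle-treated controls, using a strain with cln2 and rad14 alterations exposed to compound.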

[11] = NCI Yeast Anticancer Drug Screen. Data for the bub3 strain (AID 167); details: S. cerevisiae bub3 mutant strain, active compounds read high
Outline: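 Inhibition values come from growth of compound-treated mutant yeast normalised to vehicle-treated controls.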

[12] = NCI Yeast Anticancer Drug Screen. Data for the wt2 strain (AID 169);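 further: 0% = growth of vehicle-treated yeast cultures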; details: S. cerevisiae wt2 strain growth inhibition, active compounds read high
Outline: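 Against vehicle-treated controls, the growth of yeast exposed to each compound was compared, and the inhibition was recorded.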

[13] = NCI Yeast Anticancer Drug Screen. Data for the mlh1 strain (AID 171);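 further: 0% = growth of vehicle-treated control cultures of the same strain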; details: S. cerevisiae mlh1 strain growth inhibition, active compounds read high
Outline: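 Measured: yeast growth. Reference: vehicle-treated controls. Organism: strain with a defined alteration affecting DNA damage repair or cell cycle control, treated with compound.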

[14] = NCI Yeast Anticancer Drug Screen. Data for the mlh1 rad18 strain (AID 175); details: S. cerevisiae mlh1 rad18 strain growth inhibition, active compounds read high
Outline: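 Genetically defined yeast (DNA repair-deficient) exposed to compounds; growth inhibition determined relative to vehicle.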

[15] = NCI Yeast Anticancer Drug Screen. Data for the rad18 strain (AID 177); details: S. cerevisiae rad18 mutant growth inhibition, active compounds read high
Outline: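 Vehicle-treated cultures served as the baseline for scoring compound-induced growth inhibition in DNA-repair-mutant yeast.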

[16] = at 5.0 µM (retest, dose inferred, filed as 0.5)
[17] = at 50.0 µM (retest, dose inferred, filed as 5.0)

Measured: growth inhibition

CCC1(O)C(=O)OCc2c1cc1n(c2=O)Cc2cc3ccccc3nc2-1 (stereo not drawn)
active: [1]; at 1.2 µM 73% | [1]; at 3.7 µM 92% | [1]; at 11.0 µM 95% | [1]; at 33.0 µM 94% | [1]; at 100.0 µM 95% | [3]; at 11.0 µM 70% | [3]; at 33.0 µM 75% | [3]; at 100.0 µM 86% | [5]; at 1.2 µM 74% | [5]; at 3.7 µM 91% | [5]; [16] 94% | [5]; at 11.0 µM 95% | [5]; at 33.0 µM 94% | [5]; [17] 96% | [5]; at 50.0 µM 86.2% | [5]; at 100.0 µM 94% | [6]; [17] 89% | [6]; at 50.0 µM 77.2% | [6]; at 100.0 µM 82% | [14]; [17] 70%
inactive: [2]; at 1.2 µM -3% | [2]; at 3.7 µM 28% | [2]; at 11.0 µM 15% | [2]; at 33.0 µM 5% | [2]; at 100.0 µM 13% | [3]; at 1.2 µM 29% | [3]; at 3.7 µM 54% | [4]; at 1.2 µM -11% | [4]; at 3.7 µM -3% | [4]; at 11.0 µM -4% | [4]; at 33.0 µM -3% | [4]; at 100.0 µM 10% | [6]; at 1.2 µM -9% | [6]; at 3.7 µM -2% | [6]; [16] 21% | [6]; at 11.0 µM 23% | [6]; at 33.0 µM 36% | [7]; at 1.2 µM -4% | [7]; at 3.7 µM 7% | [7]; at 11.0 µM 5% | [7]; at 33.0 µM 12% | [7]; at 100.0 µM 24% | [8]; [16] 23% | [8]; [17] 56% | [8]; at 50.0 µM 47.5% | [9]; at 1.2 µM 12% | [9]; at 3.7 µM 26% | [9]; at 11.0 µM 33% | [9]; at 33.0 µM 18% | [9]; at 100.0 µM 41% | [10]; [16] 6% | [10]; [17] 27% | [10]; at 50.0 µM 19.3% | [11]; at 1.2 µM -14% | [11]; at 3.7 µM 9% | [11]; [16] 12% | [11]; at 11.0 µM -3% | [11]; at 33.0 µM 1% | [11]; [17] 27% | [11]; at 50.0 µM -24.9% | [11]; at 100.0 µM 10% | [12]; at 1.2 µM 6% | [12]; at 3.7 µM 4% | [12]; at 11.0 µM -1% | [12]; at 33.0 µM 1% | [12]; at 100.0 µM 10% | [13]; at 1.2 µM -5% | [13]; at 3.7 µM 13% | [13]; at 11.0 µM 15% | [13]; at 33.0 µM 2% | [13]; at 100.0 µM 15% | [14]; [16] 36% | [14]; at 50.0 µM -27.3%

Cn1cnc(N)c1C(=N)[Se]
active: [1]; at 11.0 µM 70% | [1]; at 33.0 µM 95% | [1]; at 100.0 µM 95% | [2]; at 100.0 µM 80% | [3]; at 3.7 µM 90% | [3]; at 11.0 µM 98% | [3]; at 33.0 µM 98% | [3]; at 100.0 µM 95% | [5]; at 11.0 µM 93% | [5]; at 33.0 µM 95% | [5]; [17] 89% | [5]; at 50.0 µM 96.5% | [5]; at 100.0 µM 93% | [6]; at 33.0 µM 93% | [6]; at 50.0 µM 86.5% | [6]; at 100.0 µM 93% | [7]; at 33.0 µM 91% | [7]; at 100.0 µM 94% | [12]; at 33.0 µM 77% | [12]; at 100.0 µM 87% | [14]; [17] 84% | [14]; at 50.0 µM 80.5% | [15]; at 33.0 µM 80% | [15]; at 100.0 µM 91%
inactive: [1]; at 1.2 µM 7% | [1]; at 3.7 µM 26% | [2]; at 1.2 µM -1% | [2]; at 3.7 µM 3% | [2]; at 11.0 µM 10% | [2]; at 33.0 µM 47% | [3]; at 1.2 µM 66% | [4]; at 1.2 µM 1% | [4]; at 3.7 µM -1% | [4]; at 11.0 µM 4% | [4]; at 33.0 µM 44% | [4]; at 100.0 µM 57% | [5]; at 1.2 µM 27% | [5]; at 3.7 µM 59% | [5]; [16] -44% | [6]; at 1.2 µM -2% | [6]; at 3.7 µM 0% | [6]; [16] -46% | [6]; at 11.0 µM 48% | [6]; [17] 50% | [7]; at 1.2 µM 9% | [7]; at 3.7 µM 15% | [7]; at 11.0 µM 46% | [8]; [16] -61% | [8]; [17] -32% | [8]; at 50.0 µM 13.3% | [9]; at 1.2 µM 1% | [9]; at 3.7 µM -2% | [9]; at 11.0 µM -3% | [9]; at 33.0 µM 11% | [9]; at 100.0 µM 28% | [10]; [16] -60% | [10]; [17] -40% | [10]; at 50.0 µM -53.6% | [12]; at 1.2 µM 10% | [12]; at 3.7 µM 25% | [12]; at 11.0 µM 59% | [14]; [16] -126% | [15]; at 1.2 µM -9% | [15]; at 3.7 µM 7% | [15]; at 11.0 µM 58%

c1c(N2CCOCC2)ssc1=[N+]1CCOCC1
inactive: [1]; at 1.2 µM 0% | [1]; at 3.7 µM 0% | [1]; at 11.0 µM -4% | [1]; at 33.0 µM -4% | [1]; at 100.0 µM -2% | [2]; at 1.2 µM -3% | [2]; at 3.7 µM -1% | [2]; at 11.0 µM 0% | [2]; at 33.0 µM 0% | [2]; at 100.0 µM -1% | [3]; at 1.2 µM 1% | [3]; at 3.7 µM 3% | [3]; at 11.0 µM 3% | [3]; at 33.0 µM 3% | [3]; at 100.0 µM 5% | [4]; at 1.2 µM 0% | [4]; at 3.7 µM 2% | [4]; at 11.0 µM -1% | [4]; at 33.0 µM 0% | [4]; at 100.0 µM 1% | [5]; at 1.2 µM -3% | [5]; at 3.7 µM -2% | [5]; [16] 4% | [5]; at 11.0 µM -5% | [5]; at 33.0 µM -3% | [5]; [17] 1% | [5]; at 50.0 µM 54.5% | [5]; at 100.0 µM -2% | [6]; at 1.2 µM 0% | [6]; at 3.7 µM -2%
